Only some compounds are listed: those with a hit (about 32% of all), similar ones and a draw of the others.
CYP2C9 inhib: human CYP2C9 inhibition | P11712 | CYP2C9 Supersomes, luciferin-H conversion, luminescence | inhibition, % at 5 µM | 96,000 compounds, 20% hits | AID 777;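 active means blocking of liver enzyme CYP2C9 beyond about 50% at 5 µM, limit read from the data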
Target sequence (P11712 whole entry, looked up): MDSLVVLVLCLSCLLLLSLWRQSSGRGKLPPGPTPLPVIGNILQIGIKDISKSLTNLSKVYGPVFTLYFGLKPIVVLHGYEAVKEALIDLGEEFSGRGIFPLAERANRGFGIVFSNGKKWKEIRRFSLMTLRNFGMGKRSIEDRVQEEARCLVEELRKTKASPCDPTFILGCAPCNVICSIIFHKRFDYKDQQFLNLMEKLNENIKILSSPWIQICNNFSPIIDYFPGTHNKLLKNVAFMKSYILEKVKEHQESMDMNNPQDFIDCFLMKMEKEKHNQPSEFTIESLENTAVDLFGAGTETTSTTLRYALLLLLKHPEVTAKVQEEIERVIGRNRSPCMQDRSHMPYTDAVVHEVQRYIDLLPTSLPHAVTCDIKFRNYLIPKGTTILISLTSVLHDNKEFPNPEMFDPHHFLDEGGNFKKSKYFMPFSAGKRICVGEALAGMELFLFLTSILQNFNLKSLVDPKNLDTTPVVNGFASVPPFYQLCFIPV
CYP2C19 inhib: inhibitors of human CYP2C19. P33261. CYP2C19 Supersomes, luciferin-H EGE luminescence, 30 min. inhibition, % at 5 µM. 96,000 compounds, 21% hits;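 active means CYP2C19 inhibition above a set limit at 5 µM in the primary screen, cut at about 50% in these data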
PostGolgi yeast: growth inhibition of a yeast mutant, post-Golgi transport screen | inhibition, % at 10 µM | post-Golgi transport phenotypic cell assay | 98,000 compounds, 0.9% hits;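 further: yeast cells grown in 1536-well plates; yeast grown about 18 h at 30C before absorbance read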
PostGolgi ctrl: growth of the yeast control strain, post-Golgi counter-screen; efflux-deficient yeast background strain, growth absorbance A615, 16 h; inhibition, % at 10 µM; 98,000 compounds, 5% hits; AID 738
CYP2C9 activ: increases human cytochrome P450 2C9 activity. activation factor at 5 µM. recombinant CYP2C9, luciferin-H conversion, luminescence; active compounds read high; factor 1 = untreated enzyme, 0 = blocked. AID 1024. P11712. 96,000 compounds, 1.4% hits;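 active means activation factor of 2 or more for CYP2C9 at a 5 µM dose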
CYP2C19 act: increases human CYP2C19 enzyme activity | P33261 | recombinant CYP2C19, luciferin-H EGE luminescence; active compounds read high; 0 = fully inhibited enzyme, 1 = untreated enzyme | activation factor at 5 µM | 96,000 tested, under 10 active | AID 1025;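 active means activation factor of at least 2 at 5 µM in the primary screen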
Hits are given with their value; . = inactive; / = no result shown. Unless noted, no stated cut-off is given here; in the data, active means inhibition above about 30%; inactive means the rest.

SMILES	CYP2C9 inhib	CYP2C19 inhib	PostGolgi yeast	PostGolgi ctrl	CYP2C9 activ	CYP2C19 act
N#CC(c1ccc(Cl)nn1)c1ccccc1Cl (configuration not stated)	.	.	.	.	.	.
O=C(CSc1nnc(-c2ccco2)n1Cc1ccccc1)NC(=O)NCc1ccccc1	.	62	.	.	.	.
CC(=O)c1c(C)[nH]c(C(=O)CSc2nc3ccc(C)cc3[nH]2)c1C	94	90	.	35	.	.
OC(CN1C2=NCCN2c2ccccc21)c1ccc2c(c1)OCO2 (configuration not stated)	.	.	.	.	.	.
CC1CC1C(=O)OCC(=O)NCc1ccc(Cl)cc1Cl (configuration not stated)	.	99.5	.	.	.	.
Fc1ccc(-c2cnc[nH]2)cc1	76	55	.	.	.	.
CCOc1ccc(OCCN2C(=O)NC3(CCCc4ccccc43)C2=O)cc1 (configuration not stated)	.	.	.	.	.	.
CC(Oc1ccc(F)cc1)C(=O)Nc1ccc2ccccc2c1 (configuration not stated)	.	.	.	.	.	.
Cc1cc2ncn(-c3ncnc4sc5c(c34)CCC(C)C5)c2cc1C (configuration not stated)	.	80	.	70	.	.
O=C(Nc1cccc(C(F)(F)F)c1)C1CCN(S(=O)(=O)c2cnc[nH]2)CC1	82	55	.	.	.	.
COc1ccc(-c2cn[nH]c2N)c(OC)c1	.	.	.	.	.	.
COc1ccc(/C=C/C(=O)NCC(=O)N/N=C/c2cc(Br)ccc2OCc2ccccc2)cc1	77	.	.	.	.	.
O=S(=O)(c1ccc(OCC(O)CN2CCc3ccccc3C2)cc1)N1CCOCC1 (configuration not stated)	.	.	.	.	.	.
N#Cc1c(N2CCCCC2)nc(N2CCCCC2)c2c1CCN(Cc1ccccc1)C2	96	68	.	.	.	.
Cc1ccccc1-c1noc(CCC(=O)NCC2CCCO2)n1 (configuration not stated)	.	.	.	.	.	.
CC(C)CNS(=O)(=O)c1ccc2c(c1)OCCO2	.	.	.	.	.	.
CC(=O)Nc1ccc(N2C(C(C)=O)=NN(c3ccccc3)C2c2cccs2)cc1 (configuration not stated)	.	.	.	.	.	.
CCCn1c(SCC(=O)NC)nnc1C(C)C	.	.	.	.	.	.
Cn1nnnc1SCC(=O)Nc1ccccc1Cc1ccccc1	57.8	55.4	.	.	.	.
O=C(CSc1nnc(COc2cccc3cccnc23)o1)N1CCc2ccccc21	.	.	.	.	.	.
O=C(NCc1ccc(N2CCCC2=O)cc1)NC1CCCCC1	.	.	.	.	.	.
Cc1cc(Cl)c(OCCCn2cncn2)c(Br)c1	.	94	.	.	.	.
CS(=O)(=O)N1CCN(c2ccc([N+](=O)[O-])c(NCc3ccccc3)c2)CC1	.	.	.	.	.	.
CCC(C)c1ccc(OCCCCN2CCOCC2)cc1 (configuration not stated)	.	57	70	.	.	.
Cc1cc(Cl)cc(Br)c1OCCCCn1cncn1	73	98	.	.	.	.
SMILES	CYP2C9 inhib	CYP2C19 inhib	PostGolgi yeast	PostGolgi ctrl	CYP2C9 activ	CYP2C19 act
O=C1CCCCCN1Cc1ccccc1	.	.	.	.	.	.
CCOCC(=O)Nc1cccc(Br)c1	.	.	.	.	.	.
O=C(OCn1nnc2ccccc2c1=O)c1ccc2c(=O)n3c(nc2c1)CCC3	.	.	.	.	.	.
CN(C)c1nc2c(c(=O)[nH]c(=O)n2C)n1Cc1ccccc1Br	.	.	.	.	.	.
CC1CC(C)CN(CCC(=O)Nc2cccc(Cl)c2)C1 (configuration not stated)	.	69	.	.	.	.
O=C(N/N=C/c1ccc(F)cc1)c1cc(-c2ccco2)nc2ccccc12	.	.	.	.	.	.
CCOC(=O)CC(=O)Nc1ccc(C(=O)OCC)cc1	.	.	.	.	.	.
C=CCc1cc(C)ccc1OCC(O)CN1CCN(c2ccccc2)CC1 (configuration not stated)	.	.	.	.	.	.
COc1cc(C2=NOC(C(=O)N3CCOCC3)C2)cc(OC)c1OC (configuration not stated)	.	.	.	.	.	.
CCOc1ccc(Br)cc1/C=N/NC(=O)c1ccncc1	83	91	.	.	.	.
Cc1c(C(=O)N2CCCCC2)sc(NC(=O)C2CC2)c1C#N	56.1	54.4	.	.	.	.
CCN(CC)S(=O)(=O)c1ccc2c(c1)nc(CCC(=O)Nc1ccccc1Cc1ccccc1)n2CC	99.9	77.1	.	.	.	.
Cc1ccc(CNC(=O)CSc2nc3ccsc3c(=O)n2NC(=O)c2ccccc2)cc1	64	.	.	.	.	.
N#CCCSc1ccccc1NC(=O)c1ccc(S(=O)(=O)N2CCCC2)cc1	75.6	.	.	.	.	.
COC(=O)c1ccc2c(=O)n(CCCCCC(=O)NCc3ccc4c(c3)OCO4)c(=O)[nH]c2c1	52	.	.	.	.	.
CCN(CC)C(=O)N1CCC(NC(=O)c2ccccc2)CC1	.	.	.	.	.	.
COc1ccccc1-c1nn2c(C3COc4ccccc4O3)nnc2s1 (configuration not stated)	.	.	.	.	.	.
Cc1cc(C)nc(SC2=CS(=O)(=O)c3ccccc32)n1	.	.	.	.	.	.
CSc1ccc(S(=O)(=O)N2CCCC2)cc1	/	/	.	.	/	/
C1CCc2c(nnc3c2-c2nonc2CC3)C1	.	.	.	.	.	.
CCCCn1c(-c2csc3ccccc23)n[nH]c1=S	89	97	.	.	.	.
O=C(CSc1ccc(Cl)cc1Cl)N1CCC(c2nc3ccccc3s2)CC1	58	55	.	38	.	.
O=C1C2C3C=CC(C3)C2C(=O)N1/N=C/c1cc(Br)cc([N+](=O)[O-])c1O (configuration not stated)	.	.	.	.	.	.
CS(=O)(=O)NCCSCc1c(Cl)cccc1Cl	63	.	.	.	.	.
CCCCC(=O)N(c1ccc(C)c(C)c1)C1C=CS(=O)(=O)C1 (configuration not stated)	.	.	.	.	.	.
SMILES	CYP2C9 inhib	CYP2C19 inhib	PostGolgi yeast	PostGolgi ctrl	CYP2C9 activ	CYP2C19 act
CC(C)C(=O)c1cn(CC(=O)N2CCCc3ccccc32)c2ccccc12	74	.	.	.	.	.
COc1ccc(C)cc1NC(=O)CN1C(=O)c2ccccc2S1(=O)=O	.	.	.	.	.	.
O=C(COC(=O)c1ccc(Br)o1)NCC1CCCO1 (configuration not stated)	.	.	.	.	.	.
O=C1CC(c2ccccc2)Cc2nc(N3CCc4ccccc4C3)ncc21 (configuration not stated)	64	.	.	46	.	.
O=C(c1ccco1)N(Cc1cc2ccccc2[nH]c1=O)CC1CCCO1 (configuration not stated)	.	.	.	.	.	.
O=C(CSc1nnc(Cc2cc(=O)[nH]c(=O)[nH]2)n1-c1ccc(F)cc1)NC1CCCC1	.	.	.	.	.	.

Bioassay records deposited in PubChem BioAssay by several laboratories.
